PubChem BioAssay AID1259240 (Keith Lab, Institute of Cancer Science, University of …, 2017)
Active and inactive are the calls of the source. Cut-off read from the data, not from the text of the source: active = fold change mostly below about -2 (no sharp cut-off); inactive = mostly above about -1.8.

Assay: TERT promoter activity modulators, primary screen, cell-based, luciferase reporter, human (AID 1259240)
Conditions: A2780 TERT promoter luciferase reporter, 16 h; at 20 µM, fold versus average of vehicle-only wells

Fold change, inactive:
CN(CC(=O)NCc1ccco1)S(=O)(=O)c1ccc2c(c1)c(=O)n(C)c(=O)n2C -1.15
CCS(=O)(=O)N1N=C(c2ccc(NS(C)(=O)=O)cc2)CC1c1ccccc1 (stereo unspecified) 1.35
O=C1C(=O)N(CC(=O)N2CCCCC2)c2ccccc21 1.04
COc1cc(/C=C2\SC(N3CCN(C)CC3)=NC2=O)cc(OC)c1OC -1.05
CCN(CC)CCNc1nc2c(c(=O)[nH]c(=O)n2C)n1Cc1cccc(C)c1 -1.42
COc1ccc(OC(C)c2nc(-c3ccc(C)cc3)no2)cc1 (stereo unspecified) -1.29
COc1ccc(NC(=O)Nc2ccc3snnc3c2)cc1OC 1.08
O=C(O)CN1C(=O)/C(=C/c2ccc(SCc3ccco3)o2)SC1=S -1.49
CN1C(=O)/C(=C/c2cn(CC(N)=O)c3ccccc23)c2ccccc21 1.5
Cc1ccc2c(C)nc(NC3=NCN(CC4CCCO4)CN3)nc2c1 (stereo unspecified) -1.73

Fold change, active:
O=C1N=C(N2CCOCC2)S/C1=C1\C(=O)N(Cc2ccccc2)c2ccccc21 -2.02
COc1ccc(-c2noc(-c3ccc(Cl)cc3)n2)cc1OC -4.04
Cc1cc(C(=O)O)ccc1-n1c(C)cc(C=C2C(=O)c3ccccc3C2=O)c1C -2.23
Cc1ccc(-c2noc(-c3ccccc3Cl)n2)cc1 -93.3
O=C(CSc1c2c(nc3cc(Cl)ccc13)CCCC2)Nc1nccs1 -3.17

outcome, active:
Cc1ccccc1Nc1c(-c2ccccc2O)nc2cnccn12
